Screening results deposited in PubChem by National Center for Advancing Translational Sciences (NCATS).
WRN helicase inh: qHTS for Inhibitors of WRN Helicase; Bifunctional 3'-5' exonuclease/ATP-dependent helicase WRN (Homo sapiens), Q14191; 0.46% of 360,000 active; Potency, µM (series often up to 114 µM), for inactives: top-dose activity change, negative = inhibition, hits mostly inhibitors; WRN helicase unwinding, fluorescent forked duplex, kinetic; further: on the % scale 0 is the no-effect control and ±100 the full control effect; nearly all actives have a fitted effect of over 55% in size
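Kinetic fluorescence helicase assay: unwinding of a quenched forked DNA duplex (100 nM final) with 2 mM ATP final raises red fluorescence (525/598 nm). Compounds sat 15 min at room temperature with 20 nM WRN beforehand.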
Pol eta inh: qHTS for Inhibitors of Polymerase Eta; DNA polymerase eta (Homo sapiens), Q9Y253; recombinant Pol eta, fluorescent DNA replication assay; Potency, µM (series often up to 114 µM), for inactives: top-dose activity change, negative = inhibition, most hits filed as inhibitors; 1.2% of 390,000 active; AID 588591, 2011; further: on the % scale 0 is the no-effect control and ±100 the full control effect
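Pol eta (10 nM) was preincubated with compounds for 15 min at room temperature, after which fluorescent replication substrate (50 nM final) was added to start the reaction. Fluorescence was read kinetically at 0 and 10 min.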
Pol iota inh: qHTS for Inhibitors of Polymerase Iota; DNA polymerase iota (Homo sapiens), Q9UNA4; Pol iota fluorescent replication assay, 10 min; Potency, µM (series often up to 115 µM), for inactives: top-dose activity, negative = inhibition, most hits filed as inhibitors; 1% of 390,000 active
Target sequence (Q9UNA4 whole entry, looked up): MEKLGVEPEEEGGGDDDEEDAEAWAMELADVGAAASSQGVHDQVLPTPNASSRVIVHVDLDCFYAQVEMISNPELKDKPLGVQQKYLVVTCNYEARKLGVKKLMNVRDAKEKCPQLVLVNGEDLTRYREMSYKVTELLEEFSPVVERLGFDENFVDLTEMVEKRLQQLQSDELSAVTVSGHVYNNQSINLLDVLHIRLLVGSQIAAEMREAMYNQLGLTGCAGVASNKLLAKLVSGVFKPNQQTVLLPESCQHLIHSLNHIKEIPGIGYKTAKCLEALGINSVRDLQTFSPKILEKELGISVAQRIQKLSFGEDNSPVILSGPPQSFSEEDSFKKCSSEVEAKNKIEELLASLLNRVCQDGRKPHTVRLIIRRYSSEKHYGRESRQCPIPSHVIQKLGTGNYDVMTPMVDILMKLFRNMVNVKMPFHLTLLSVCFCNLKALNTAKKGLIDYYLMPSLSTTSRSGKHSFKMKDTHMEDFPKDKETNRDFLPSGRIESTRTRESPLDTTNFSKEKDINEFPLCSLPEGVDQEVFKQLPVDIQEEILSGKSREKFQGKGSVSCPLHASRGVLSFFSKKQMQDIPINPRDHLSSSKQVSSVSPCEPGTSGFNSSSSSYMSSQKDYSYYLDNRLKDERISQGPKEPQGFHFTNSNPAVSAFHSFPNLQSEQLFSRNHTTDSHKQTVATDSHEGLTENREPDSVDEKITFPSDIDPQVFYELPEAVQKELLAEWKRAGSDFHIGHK
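Pol iota at 10 nM preincubated 15 min with compounds at room temperature; reaction started with fluorescent substrate, 50 nM final. Fluorescence read kinetically at 0 and 10 min; buffer-only wells as negative control.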
POLK inh: qHTS for Inhibitors of Polymerase Kappa | Potency, µM (doses to about 107 µM), inactives show at the highest dose activity, negative = inhibition, usual class: inhibitors | DNA polymerase kappa (Homo sapiens), Q9UBT6 | 0.53% of 400,000 active | purified Pol kappa, fluorescent DNA synthesis assay, 10 min | AID 588579, 2011; further: on the % scale 0 is the no-effect control and ±100 the full control effect
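Enzyme at 10 nM met test compounds for 15 min at room temperature. Substrate addition (50 nM final) began the reaction, which was monitored by fluorescence at 0 and 10 min.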
FEN1 inhibitor: qHTS Assay for the Inhibitors of Human Flap endonuclease 1 (FEN1); Potency, µM (series often up to 114 µM), for inactives: top-dose activity change, negative = inhibition, usual class: inhibitors; P39748; AID 588795, 2011; Recombinant FEN1 flap cleavage, fluorescence, 15 min; 0.35% of 390,000 active; further: on the % scale 0 is the no-effect control and ±100 the full control effect; nearly all actives have a fitted effect of over 65% in size
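FEN1 at 10 nM, compound pretreatment for 15 min (room temperature), 50 nM final substrate to initiate; endpoint reads at 0 and 15 min; DMSO-only plates used as vehicle background.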
Pol beta inh: qHTS Assay for Inhibitors of DNA Polymerase Beta; Pol beta primer extension/strand displacement, fluorescence kinetic; 1.3% of 340,000 active; P06746; Potency, µM (doses to about 114 µM), for inactives: at the top dose activity change, negative = inhibition, most hits filed as inhibitors; further: on the % scale 0 is the no-effect control and ±100 the full control effect
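Curves were derived by four-parameter Hill fits of normalized qHTS data. The kinetic fluorescent primer-extension read was taken at 0 and 10 min after 50 nM substrate, following a 15 min room-temperature preincubation of 10 nM enzyme with compounds.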
* = called active by the depositor; ? = inconclusive; nt = not tested or not shown; [ ] = another dose, or the depositor's remark. An excerpt weighted towards active compounds, which were near 2.4% of everything screened. The call rests on the fitted dose curve; in most records, active means well fitted curve in the direction sought with a large enough effect; inconclusive means small, poorly fitted or top-dose-only effect, or another doubt; inactive means no such curve, though single readings can be large; an effect the other way counts as inactive or inconclusive. Potency means the concentration at half of the fitted maximal effect.

SMILES	WRN helicase inh	Pol eta inh	Pol iota inh	POLK inh	FEN1 inhibitor	Pol beta inh
Cc1cc2nc3ccc(=[N+](C)C)cc-3sc2cc1N	nt	?	17.8µM*	-32.4%	22.4µM*	8.91µM*
CCOC(=O)C1=C(C)Nc2ccccc2N/C1=N\S(=O)(=O)c1cc(C(=O)O)ccc1Cl	-6.2%[11.6 µM]	35.5µM*	?	-22.1%	11.2%	nt
CSc1ccc(/C=C/c2ccnc3ccccc23)cc1	nt	nt	33.5%	-11.2%	-7.7%	nt
Nc1c(Br)cc(/C=C2\C=Cc3ccccc32)cc1Br	nt	nt	33.5%	-10.5%	-9.7%	nt
COc1ccc(C(=O)NCCc2c[nH]c3ccccc23)cc1OC	4.2%	2.2%	12.9%	-9.8%	-11.5%	-30.0%
COC1=C/C(=C/c2c(N)n3nc(CC(=O)N4CCCC4)sc3nc2=O)C=CC1=O	-3.7%	-4.5%	?	?	-18.7%	-0.9%
COC(=O)c1c(NC(=O)CN2C(=O)NC3(CCC(C)CC3)C2=O)sc2c1CCC2 (configuration not stated)	-0.9%	3.2%	?	-13.4%	3.4%	nt
COc1cc(/C=N/NC(=O)c2ccncc2)ccc1OC(C)=O	-0.9%	-12.7%	-0.1%	4.6%	0.9%	27.9%
CCOc1ccc(NC(=O)Cn2sc3nc(C)cc(C)c3c2=O)cc1	20µM*	-13.4%	?	-12.5%	89.1µM*	1.4%
CCC(C(=O)Nc1cccc(-c2cn3cccnc3n2)c1)c1ccccc1 (configuration not stated)	nt	-14.8%	5.4%	0.1%[60.1 µM]	1.1%	-16.7%
COc1ccc(Nc2c3c(nc4ccc(NC(=O)/C=C/c5cc(OC)c(OC)c(OC)c5)cc24)CCCC3)cc1OC	nt	3.0%	?	?	-25.1%	22.6%
O=C(OCc1cc(=O)n2nc(-c3cccs3)sc2n1)c1ccc(Cl)cc1	nt	?	?	-34.4%	15.8%	31.6µM*
COc1cccc(-c2nc3c(C#N)c[nH]n3c2NC2CCCCC2)c1	nt	-19.0%	3.5%	9.8%	5.5%	15.1%
CCOC(=O)C1=C(C)N=c2s/c(=C\c3ccc(OCC(=O)O)cc3)c(=O)n2C1c1ccccc1 (configuration not stated)	?	?	52.5%	-13.8%	-23.3%	-21.7%
Cc1cc(S(=O)(=O)N2CCCC2)ccc1OCC(=O)NCc1ccco1	-10.8%	-17.0%	?	-3.5%[60.1 µM]	6.3%	25.1µM*
O=C(c1cc(-c2ccco2)nn1-c1cccc(Cl)c1)N1CCCCC1	56.2µM*	17.8µM*	?	?	11.9%	?
CCOc1ccc2[nH]c(=O)c(CN(Cc3nnnn3Cc3ccco3)C3CCCCC3)cc2c1	-16.2%	1.4%	6.5%	-13.4%	1.4%	20µM*
COc1ccc(-c2nc3cnc(OC)nc3n(-c3ccccc3)c2=O)cc1	nt	nt	nt	4.0%[60.1 µM]	nt	nt
CC1=Nc2ccccc2/C1=C/c1c(N)n2c(S(=O)(=O)C(C)C)nsc2nc1=O	?	?	49.9%	-20.7%	-6.5%	-15.9%
CCOC(=O)c1c(N)n(-c2cccc(OC)c2)c2nc3ccccc3nc12	nt	-3.3%	?	-17.8%[60.1 µM]	8.0%	1.5%
O=C1NC(=Nc2ccccc2)S/C1=C/c1cccs1	-10.1%	6.2%	?	-1.6%	0.7%	31.6µM*
Cc1ccc(C2CC(=O)Oc3cc4c(cc32)OCO4)cc1 (configuration not stated)	nt	nt	nt	44.7µM*	nt	nt
COc1ccc(Cl)c(Cn2cnc3c(cnn3C(C)(C)C)c2=O)c1	nt	nt	5.2%	-18.6%	-1.5%	nt
CCCCN(CCCC)c1ccc(/C=C2\C=Cc3ccccc32)cc1	nt	nt	25.8%	-19.0%	4.9%	nt
COc1ccccc1/C=C/C=N/NC(=O)Cc1cccn1C	-5.4%[57.1 µM]	?	50.1µM*	-11.8%	-4.1%	-12.5%
